# Compound activity from PubChem BioAssay.
# Shown are actives, neighbours in structure and some others; about 3.4% of the full set was active somewhere.
# GPR151 activ: human GPR151 activation | Q8TDV0 | PathHunter beta-arrestin GPR151 cells, luminescence | activation, % at 11.2 µM | 650,000 compounds, 1% hits | AID 1508602; in the data active = activation above about 4.9%;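 note: 0% = median of compound wells and 100% = cells with positive control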
# MITF inh: inhibitors of human MITF | inhibition, % at 2.6 µM | AID 1259374 | 650,000 compounds, 0.91% hits | O75030 | AlphaScreen MITF homodimerization, bead proximity signal; in the data active = inhibition above about 50%;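 note: 0% = vehicle wells with protein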
# Target sequence (O75030 whole entry, looked up): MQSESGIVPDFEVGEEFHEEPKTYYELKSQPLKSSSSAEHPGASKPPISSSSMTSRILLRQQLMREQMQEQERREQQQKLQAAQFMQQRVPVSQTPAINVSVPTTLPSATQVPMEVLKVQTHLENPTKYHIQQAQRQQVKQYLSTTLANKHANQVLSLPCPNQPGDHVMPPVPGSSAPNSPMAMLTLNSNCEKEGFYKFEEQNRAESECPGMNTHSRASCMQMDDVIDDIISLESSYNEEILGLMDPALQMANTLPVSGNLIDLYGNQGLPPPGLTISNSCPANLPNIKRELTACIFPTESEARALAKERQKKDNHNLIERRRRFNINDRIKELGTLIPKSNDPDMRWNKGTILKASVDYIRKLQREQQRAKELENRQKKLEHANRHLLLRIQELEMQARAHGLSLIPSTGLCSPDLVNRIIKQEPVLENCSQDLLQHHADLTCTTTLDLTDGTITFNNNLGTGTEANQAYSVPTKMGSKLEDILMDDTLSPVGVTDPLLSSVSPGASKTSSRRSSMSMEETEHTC
# FBW7 act: human FBW7 E3 ligase activation, primary screen; Q969H0; AlphaScreen FBW7–phospho-cyclin E peptide binding, activator screen; normalized activity (activation), % at 26.1 µM; 650,000 compounds, 0.13% hits; AID 1259310; in the data active = normalized activity above about 1.9%;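 note: purified mutant Fbw7 with reduced substrate affinity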
# TEAD-YAP inh: TEAD-YAP interaction inhibition; inhibition, % at 9.12 µM; 640,000 compounds, 1.4% hits; HEK-TIYL cells, TEAD-Gal4/YAP UAS-luciferase luminescence; in the data active = inhibition above about 32%;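 note: 0% = median of test compound wells and 100% = reference inhibitor wells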
# Numbers without * were called inactive; . = not tested or not shown.
SMILES,GPR151 activ,MITF inh,FBW7 act,TEAD-YAP inh
CN1C(=O)NC(=O)/C(=C/c2ccc(I)o2)C1=O,0,63*,-1,6
O=C(Nc1ccncc1)C(=O)c1cn(Cc2ccc(Cl)cc2)c2ccccc12,-1,8,0,45*
CC1=[N+](C)c2c(ccc3ccccc23)C1(C)C,1,26,0,60*
O=c1[nH]c(O)c(N=Nc2ccc3c(c2)OCCO3)c(=O)[nH]1,-4,48,0,62*
O=C(Oc1ccc([N+](=O)[O-])c2cccnc12)c1cccc(S(=O)(=O)N2CCOCC2)c1,1,72*,-1,6
Cc1cc(N(C)C)cc(C)[n+]1OC(=O)N(c1ccccc1)c1ccccc1,0,-2,0,64*
COc1ccc2cc(-c3nc4ccccc4[nH]3)c(=N)oc2c1,-9,-15,0,65*
N=C1c2ccccc2CN1CC(=O)c1cccs1,-1,-3,0,-50
CN1CCN(Cc2cccc([N+](=O)[O-])c2)CC1,0,2,0,3
CC(=O)O[C@@H]1C[C@@]2(C)[C@H](c3ccoc3)C[C@H]3O[C@]32[C@]2(C)C(=O)C(O)=C3C(C)(C)C(=O)C=C[C@]3(C)C12 (stereo not given in full),3,9,0,72*
CN1CCN(Cc2ccc([N+](=O)[O-])o2)CC1,0,48,0,-2
COc1ccccc1NC(=S)NC(NC(=O)CF)C(Cl)(Cl)Cl (stereo not given),0,12,0,-7
C[C@]12CC[C@H]3[C@@H](CC[C@]4(O)C[C@@H](O)CC[C@]34C=O)[C@@]1(O)CC[C@@H]2C1=CC(=O)OC1,1,18,0,101*
CCCCC[C@@H](/C=C/C=C\C/C=C\CCCCC(=O)O)OO,-2,0,.,.
COc1ccccc1CN1CCN(C(=O)COc2ccccc2)CC1,-1,39,0,5
CC(C)n1ccc(C(=O)Nc2cc3ccccc3oc2=O)n1,-5,-4,0,63*
COc1ccc2sc(N3CCN(C)CC3)nc2c1,-5,7,0,37*
CN(C)C(=S)SSC(=S)N(C)C,1,-12,0,34*
C[C@@H]1O[C@@H](O[C@H]2C[C@@H](O)[C@]3(CO)C4C(CC[C@]3(O)C2)[C@@]2(O)CC[C@H](C3=CC(=O)OC3)[C@@]2(C)C[C@H]4O)[C@H](O)[C@H](O)[C@H]1O (stereo not given in full),0,0,0,99*
CCOc1ccc(N2C(=O)CC(=O)NC2=S)cc1,2,3,0,-3
COc1cc([C@@H]2c3cc4c(cc3[C@H](OC(C)=O)[C@H]3COC(=O)[C@@H]23)OCO4)cc(OC)c1OC,3,-6,1,52*
O=c1c2ccccc2nc(/C=C/c2cccc(F)c2)n1-c1ccccc1F,0,5,0,-4
CCOc1ccc(CN2CCN(c3ccccc3)CC2)cc1,3,35,0,-8
O=C(Nc1ccccc1)N1CNC(=N[N+](=O)[O-])NC1,3,-3,0,-4
Cc1ccc(-c2nc(CSCC(=O)N3CCC4(CC3)OCCO4)c(C)o2)cc1,-1,1,0,50*
SMILES,GPR151 activ,MITF inh,FBW7 act,TEAD-YAP inh
Cc1cccc(COc2ccc(/C=C/[N+](=O)[O-])cc2)c1,-3,-2,0,-34
CN(C)c1ccc(CNCCc2ccccc2)cc1,3,10,0,-6
Cc1[nH]c2c(C(C)C)cccc2c1CCN,3,46,0,91*
O=c1c2ccccc2nc(/C=C\c2cccc(Br)c2)n1-c1cccc([N+](=O)[O-])c1,3,8,0,11
CCOC(=O)COc1ccc(/C=N/N/C(N)=N/[N+](=O)[O-])cc1OC,0,14,1,11
O=C1NC(=S)N(c2ccc(Cl)cc2)C(=O)/C1=C\c1ccc([N+](=O)[O-])o1,1,68*,0,6
O=C(c1noc2c1COc1ccccc1-2)N1CCC2(CC1)OCCO2,-6,10,1,75*
Cc1[nH]c2ccccc2c1CCN,2,3,2.1*,-6
COc1ccc(CC2C(=O)N(C)C(=O)N(C)C2=O)cc1,0,1,0,3
COC(=O)C[C@@](O)(CCC(C)(C)O)C(=O)O[C@@H]1C(OC)=C[C@]23CCCN2CCc2cc4c(cc2[C@@H]13)OCO4,-2,7,1,101*
CN1CCN(C(=O)Cc2ccc(NC3=NC4CS(=O)(=O)CC4S3)cc2)CC1 (stereo not given),0,21,2.6*,-23
Cn1c(=O)c2c(ncn2CC(=O)Nc2ccc(C#N)c(Cl)c2)n(C)c1=O,1,3,0,-2
COc1ccc(CN2CCN(Cc3ccc(OC)cc3)CC2)cc1,-1,14,0,6
O=c1cccc2n1CC1CC2CN(Cc2ccccc2Br)C1 (stereo not given),2,4,0,7
c1ccc(C2=NN(c3ccccc3)N(c3ccccc3)N2)cc1,4,-9,0,76*
Cc1nc(C)c(CC(=O)N2CCCC(N3CCN(c4ccccc4)CC3)C2)s1 (stereo not given),0,9,0,1
O=c1c2ccccc2nc(/C=C\c2ccc(F)c(F)c2)n1-c1ccccc1Cl,-1,3,-1,6
C[C@@H]1O[C@@H](O[C@H]2C[C@@H](O)[C@]3(CO)[C@@H]4C(CC[C@]3(O)C2)[C@@]2(O)CC[C@H](C3COC(=O)C3)[C@@]2(C)C[C@H]4O)[C@H](O)[C@H](O)[C@H]1O (stereo not given in full),-1,5,1,94*
O=c1[nH]c(=O)n(Cc2ccccc2Cl)c(O)c1/C=C1\C=CC=N1,1,17,0,52*
O=C(CN1CCN(C(=O)Cc2ccc(F)cc2)CC1)c1cccs1,-1,24,0,7
CN(C)c1ccc(/C=C2/C(=O)NC(=S)N(Cc3ccco3)C2=O)cc1,0,76*,-1,14
N/C(=N\N=C\c1ccccc1[N+](=O)[O-])N[N+](=O)[O-],0,-6,0,-4
c1ccc2cc(-c3ccc4c(c3)COC3(CCNCC3)O4)ccc2c1,0,-18,-1,84*
CN1CCN(c2cccc3c2C(=O)c2ccccc2C3=O)CC1,0,7,0,37*
C1CCN(CC2COC3(CCCCC3)O2)CC1 (stereo not given),1,9,0,0
